From ChEMBL document CHEMBL1961873, “Compounds: GSK PKIS; Assays: Nanosyn kinase panel” (2012) come the findings set out here.

The target in assay [1] is RAC-alpha serine/threonine-protein kinase (Homo sapiens) (UniProt P31749). As to conditions: at 0.1 µM.
The target is the same in assay [2]. As to conditions: at 1 µM.
Assay [3] deals with RAC-beta serine/threonine-protein kinase (Homo sapiens) (UniProt P31751). The note with it: at 0.1 µM.
Assay [4] shares this target. As to conditions: at 1 µM.
The target of assay [5] is RAC-gamma serine/threonine-protein kinase (Homo sapiens) (UniProt Q9Y243). The note with it: at 0.1 µM.
Chain of RAC-gamma serine/threonine-protein kinase (Homo sapiens) (Q9Y243 whole entry): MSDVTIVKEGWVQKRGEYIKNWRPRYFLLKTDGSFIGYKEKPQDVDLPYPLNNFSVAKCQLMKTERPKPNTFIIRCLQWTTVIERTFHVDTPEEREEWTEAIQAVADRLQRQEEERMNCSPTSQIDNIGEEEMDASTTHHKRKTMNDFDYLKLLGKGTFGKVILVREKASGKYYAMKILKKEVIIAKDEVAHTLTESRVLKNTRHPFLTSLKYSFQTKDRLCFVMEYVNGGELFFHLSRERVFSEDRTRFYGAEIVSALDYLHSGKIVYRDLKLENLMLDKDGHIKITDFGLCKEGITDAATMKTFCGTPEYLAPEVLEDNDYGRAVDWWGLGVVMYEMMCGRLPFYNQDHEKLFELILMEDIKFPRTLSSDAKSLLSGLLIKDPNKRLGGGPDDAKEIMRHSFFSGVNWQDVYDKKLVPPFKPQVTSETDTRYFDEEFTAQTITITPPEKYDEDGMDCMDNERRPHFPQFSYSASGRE
Assay [6] shares this target. As to conditions: at 1 µM.
The target of assay [7] is G protein-coupled receptor kinase 6 (Homo sapiens) (UniProt P43250). As to conditions: at 0.1 µM.
Chain of G protein-coupled receptor kinase 6 (Homo sapiens) (P43250 whole entry, looked up): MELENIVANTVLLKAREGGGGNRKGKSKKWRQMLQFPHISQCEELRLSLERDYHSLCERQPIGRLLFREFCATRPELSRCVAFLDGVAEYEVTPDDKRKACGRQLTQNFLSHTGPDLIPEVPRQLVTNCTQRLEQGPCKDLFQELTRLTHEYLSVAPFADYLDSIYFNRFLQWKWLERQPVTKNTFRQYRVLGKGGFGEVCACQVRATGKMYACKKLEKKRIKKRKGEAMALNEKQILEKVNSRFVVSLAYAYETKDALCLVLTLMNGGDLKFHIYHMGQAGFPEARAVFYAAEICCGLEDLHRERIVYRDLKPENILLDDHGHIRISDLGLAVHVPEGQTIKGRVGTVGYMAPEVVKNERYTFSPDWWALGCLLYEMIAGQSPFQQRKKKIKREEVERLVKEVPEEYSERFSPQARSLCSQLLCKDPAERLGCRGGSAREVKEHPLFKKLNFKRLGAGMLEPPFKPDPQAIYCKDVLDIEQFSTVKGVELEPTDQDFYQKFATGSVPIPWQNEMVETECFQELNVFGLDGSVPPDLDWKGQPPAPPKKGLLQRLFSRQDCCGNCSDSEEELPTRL
Assay [8] shares this target. As to conditions: at 1 µM.
Assay [9] deals with T1, Rhodopsin kinase GRK7 (Homo sapiens) (UniProt Q8WTQ7).
T1 sequence (whole entry): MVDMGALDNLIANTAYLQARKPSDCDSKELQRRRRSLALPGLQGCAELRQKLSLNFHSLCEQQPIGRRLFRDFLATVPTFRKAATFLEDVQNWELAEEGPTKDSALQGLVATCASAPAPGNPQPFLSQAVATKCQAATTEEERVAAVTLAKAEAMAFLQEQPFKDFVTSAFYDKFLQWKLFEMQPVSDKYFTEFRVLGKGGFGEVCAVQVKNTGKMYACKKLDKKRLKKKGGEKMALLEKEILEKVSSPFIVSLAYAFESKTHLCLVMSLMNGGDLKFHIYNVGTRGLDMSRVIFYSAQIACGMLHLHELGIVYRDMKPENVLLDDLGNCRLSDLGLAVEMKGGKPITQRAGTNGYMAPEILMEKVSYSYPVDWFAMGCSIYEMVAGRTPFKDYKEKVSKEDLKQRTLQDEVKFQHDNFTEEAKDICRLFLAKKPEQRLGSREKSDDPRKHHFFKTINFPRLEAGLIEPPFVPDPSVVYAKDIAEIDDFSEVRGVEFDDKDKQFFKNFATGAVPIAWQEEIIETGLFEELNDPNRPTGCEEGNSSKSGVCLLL
The note with it: at 0.1 µM.

Assay [10] concerns the target T1, Rhodopsin kinase GRK7 (Homo sapiens). As to conditions: at 1 µM.

Chain of RAC-beta serine/threonine-protein kinase (Homo sapiens) (P31751 whole entry): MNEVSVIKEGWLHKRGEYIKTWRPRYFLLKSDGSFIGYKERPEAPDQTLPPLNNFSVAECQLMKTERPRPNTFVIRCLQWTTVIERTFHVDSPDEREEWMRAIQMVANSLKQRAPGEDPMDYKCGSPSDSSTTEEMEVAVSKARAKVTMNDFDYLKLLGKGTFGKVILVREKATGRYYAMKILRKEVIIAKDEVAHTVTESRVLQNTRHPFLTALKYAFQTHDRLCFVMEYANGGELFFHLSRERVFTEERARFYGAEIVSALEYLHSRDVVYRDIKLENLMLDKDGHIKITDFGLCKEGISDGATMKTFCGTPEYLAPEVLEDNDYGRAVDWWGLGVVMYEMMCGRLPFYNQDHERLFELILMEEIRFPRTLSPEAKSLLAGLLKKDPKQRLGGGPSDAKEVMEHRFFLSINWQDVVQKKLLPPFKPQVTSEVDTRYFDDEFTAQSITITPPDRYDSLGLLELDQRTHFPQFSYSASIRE
Chain of RAC-alpha serine/threonine-protein kinase (Homo sapiens) (P31749 whole entry): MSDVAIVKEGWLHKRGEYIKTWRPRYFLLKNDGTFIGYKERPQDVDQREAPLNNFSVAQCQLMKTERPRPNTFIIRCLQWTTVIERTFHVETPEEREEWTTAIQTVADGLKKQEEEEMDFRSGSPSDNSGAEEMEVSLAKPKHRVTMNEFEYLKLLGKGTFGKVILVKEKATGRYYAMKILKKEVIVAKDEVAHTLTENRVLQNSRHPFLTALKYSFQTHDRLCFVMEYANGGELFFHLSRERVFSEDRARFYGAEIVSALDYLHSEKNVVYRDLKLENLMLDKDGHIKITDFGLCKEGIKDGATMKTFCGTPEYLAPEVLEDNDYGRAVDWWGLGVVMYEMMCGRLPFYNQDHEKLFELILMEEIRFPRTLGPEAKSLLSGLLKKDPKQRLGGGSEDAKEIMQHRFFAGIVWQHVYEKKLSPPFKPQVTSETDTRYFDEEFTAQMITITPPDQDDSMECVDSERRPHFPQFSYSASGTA

Consider `CCn1c(-c2nonc2N)nc2cncc(C(=O)N3CCNCC3)c21`, for which the inhibition (as a rule, the relative decrease from the control value, in per cent) in assay [1] was 0.91%; in assay [2], 2.57%; in [3], 2.91%; in [4], 2.21%; in [5], 2.05%; in assay [6], 5.1%. Besides, the inhibition in assay [7] is 6.32%; in assay [8] it was 9.53%; in assay [9], 7.48%; in assay [10], 9.01%.
Consider `NC(=O)c1ccc(-c2nc(-c3ccccn3)c(-c3ccc4c(c3)OCO4)[nH]2)cc1`, for which the inhibition in [1] amounted to 0.43%; in [2], 0.86%; in assay [3] it was 1.27%; in assay [4] it was 1.16%; in assay [5], 0.75%; in [6] it was 0.48%. For the same molecule, the inhibition in [7] stood at 0.64%; in assay [8], 5.54%; in [9], 1.63%; in assay [10], 6.3%.
In the case of `CN1CCC(C(=O)Nc2n[nH]c3nnc(-c4ccccc4)cc23)CC1`, the inhibition in assay [1] was found to be 0.8%; in assay [2], 0.53%; in [3], 3.48%; in [4], 1.57%; in [5], 2.3%; in [6], 2.79%. In addition, the inhibition in assay [7] came to 7.16%; in assay [8] it was 14.5%; in assay [9] it was 7.52%; in [10] it was 15.6%.
In the case of `Nc1ncnc2occ(-c3ccc(NC(=O)Nc4cccc(C(F)(F)F)c4)cc3)c12`, the inhibition in assay [1] worked out at 1.53%; in assay [2], 0.96%; in assay [3] it was 1.75%; in assay [4] it was 2.15%; in assay [5], 0.73%; in assay [6] it was 2.7%. Further, the inhibition in assay [7] stood at 2.54%; in assay [8], 0.47%; in [9], 8.48%; in assay [10] it was 4.95%.
With `CCn1c(-c2nonc2N)nc2c(N3CCCC3)nccc21`, the inhibition in [1] was -2.09%; in assay [2], -2.19%; in assay [3], -3.12%; in [4] it was -0.45%; in [5], -0.61%; in [6] it was 1.15%. In addition, the inhibition in assay [7] is 0.48%; in [8], 2.71%; in assay [9], -7.43%; in assay [10], 0.27%.
For `COC(=O)Nc1nc2cc(Oc3cccc(NC(=O)Nc4cc(C(F)(F)F)ccc4F)c3)ccc2[nH]1`, the inhibition was 0.52% in assay [1]; 0.1% in assay [2]; -0.46% in [3]; -0.62% in assay [4]; 0.98% in assay [5]; 1.83% in [6]. Besides, the inhibition in [7] was 2.28%; in assay [8], 0.3%; in assay [9], -2.92%; in assay [10], 1.74%.
As for `CCCN1CCC(Oc2cc(Nc3nc(Nc4cccc(F)c4C(N)=O)c4cc[nH]c4n3)c(OC)cc2Cl)CC1`, the inhibition is 0.07% in [1]; 1.83% in assay [2]; 1.14% in [3]; 2.04% in assay [4]; 1.42% in assay [5]; 1.06% in assay [6]. Further, the inhibition came to 1.2% in assay [7], 1.87% in assay [8], 3.39% in assay [9] and 7.39% in assay [10].
For the molecule `O=C1Nc2ccc(C(=O)c3ccco3)cc2C1=Cc1cc(Cl)c(O)c(Cl)c1`, the inhibition in assay [1] turned out to be 0.57%; in [2], 1.08%; in assay [3], 1.49%; in assay [4] it was 0.98%; in [5], 1.75%; in assay [6] it was 0.62%. The inhibition in assay [7] was determined as 29.7%; in [8], 79.6%; in assay [9], 30.6%; in [10], 54.8%.
`CC1=C(C(=O)Nc2ccc3[nH]ncc3c2)C(c2ccc(Cl)c(Cl)c2)CC(=O)N1` (stereo not given): the inhibition was -0.08% in assay [1]; 1.46% in assay [2]; 1.11% in assay [3]; 1.63% in assay [4]; 0.95% in assay [5]; 2.81% in [6]. Further, the inhibition is 4.25% in [7], 7.35% in assay [8], -1.63% in [9] and -5.21% in assay [10].
Regarding `COC(=O)Nc1nc2cc(Oc3ccc(NC(=O)Nc4cccc(C(=O)O)c4)cc3)ccc2[nH]1`, the inhibition is -2.71% in assay [1]; -3.33% in [2]; -3.47% in [3]; -2.42% in assay [4]; -1.3% in assay [5]; -3.6% in assay [6]. Also, the inhibition in assay [7] is 2%; in assay [8], -0.77%; in assay [9] it was 1.5%; in assay [10] it was -3.21%.
On to `Cc1cccc(-c2n[nH]cc2-c2ccc3ncccc3n2)n1`, for which the inhibition in [1] is -0.73%; in assay [2], 0.02%; in [3] it was 0.56%; in [4], -0.22%; in [5], 2.42%; in assay [6], 2.13%. Further, the inhibition in assay [7] was 0.46%; in assay [8], 3.16%; in assay [9] it was -0.51%; in assay [10], 5.08%.
With `COc1cc2ncn(-c3cc(O[C@H](C)c4ccccc4Cl)c(C(N)=O)s3)c2cc1OC`, the inhibition in assay [1] is 1.41%; in [2], 2.07%; in assay [3] it was 2.49%; in assay [4] it was 2.19%; in assay [5], 0.81%; in assay [6], 1.74%. The inhibition in assay [7] amounted to 3.78%; in [8], 15%; in assay [9], 5.01%; in assay [10], 10.8%.
For the molecule `O=C1NC(=O)C(N2CCc3ccccc32)=C1c1ccc(Cl)cc1`, the inhibition in assay [1] worked out at 1.09%; in assay [2], 1.67%; in assay [3], 1.7%; in assay [4] it was 2.85%; in assay [5], 2.52%; in assay [6], 1.75%. Moreover, the inhibition in assay [7] came to 0.71%; in [8] it was 3.31%; in [9], 2.29%; in [10], 7.76%.
Regarding `CCn1c(-c2nonc2N)nc2c(C#CC(C)(C)O)nc(OC[C@@H](N)c3ccccc3)cc21`, the inhibition was 38.2% in assay [1]; 85.2% in assay [2]; 61.2% in assay [3]; 91.1% in assay [4]; 48.4% in [5]; 87.2% in [6]. Besides, the inhibition in assay [7] was -1.09%; in [8], -0.69%; in assay [9], -0.18%; in assay [10], 16.6%.
Regarding `COc1cccc(-n2ncc3c(N/N=C/c4cccc(F)c4)ncnc32)c1`, the inhibition in assay [1] was -2.98%; in assay [2], -3.97%; in assay [3], -2.03%; in [4], -2.75%; in [5], -1.82%; in assay [6], -1.99%. For the same molecule, the inhibition in assay [7] was 3.44%; in assay [8] it was 0.12%; in assay [9] it was 1.93%; in assay [10], 10.3%.
In the case of `CCn1c(-c2nonc2N)nc2cncc(C(=O)N3CC[C@H](N)C3)c21`, the inhibition in [1] was determined as 3.33%; in assay [2], 19.5%; in assay [3] it was 3.72%; in [4], 13.3%; in assay [5], 5.44%; in [6], 32.9%. In addition, the inhibition worked out at 6.84% in [7], 8.03% in [8], 3.41% in [9] and 10.7% in assay [10].
For `N#Cc1c(NC(=O)c2cccc3ccccc23)sc2c1CCCC2`, the inhibition in assay [1] was determined as 0.5%; in [2], 0.48%; in [3], 1.74%; in assay [4], 2.41%; in [5] it was 1.33%; in [6] it was 1.85%. In addition, the inhibition in assay [7] is 3.58%; in [8] it was 3.47%; in assay [9] it was 2.52%; in [10] it was 6.83%.
